Binding signal data for two sequences are collected here from PMC7862700, “An all-to-all approach to the identification of sequence-specific readers for epigenetic DNA modifications on cytosine”.

Holding throughout (assay): DAPPL (digital affinity profiling via proximity ligation, sequencing); 10 mM Tris-HCl pH 7.5, 50 mM NaCl, 1 mM DTT, 4% glycerol, room temperature, 30 min; GST-TFs on glutathione beads, 16-mer random dsDNA library, 0.1% formaldehyde crosslink after washing; high values mean tight binding
Details in all cases: protein: recombinant; tags: N-terminal GST; dsDNA, one strand shown

The target in assay [1] is T1, FLI1 (Homo sapiens, UniProt Q01543 1-452).
T1 sequence: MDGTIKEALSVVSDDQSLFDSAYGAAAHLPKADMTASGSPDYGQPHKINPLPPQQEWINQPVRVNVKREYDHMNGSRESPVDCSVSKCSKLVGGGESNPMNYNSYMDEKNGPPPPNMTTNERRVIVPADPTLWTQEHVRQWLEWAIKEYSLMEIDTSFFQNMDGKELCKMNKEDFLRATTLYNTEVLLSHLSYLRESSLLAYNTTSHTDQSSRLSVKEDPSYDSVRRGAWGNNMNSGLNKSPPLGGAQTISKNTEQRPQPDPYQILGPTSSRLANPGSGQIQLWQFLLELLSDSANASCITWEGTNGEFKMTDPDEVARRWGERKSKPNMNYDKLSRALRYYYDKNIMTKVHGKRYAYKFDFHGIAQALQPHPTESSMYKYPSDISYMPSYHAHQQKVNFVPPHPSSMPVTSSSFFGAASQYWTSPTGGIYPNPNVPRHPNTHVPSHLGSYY
The procedure, abridged: (§1)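 Sequencing on an Illumina NextSeq500 followed washing, crosslinking with 0.1% formaldehyde, proximity ligation (BsaI/T4 ligase, 1 h, 37 °C) and PCR amplification of pools that had been incubated for 30 min at room temperature with 200 nmole of a random double-stranded 16-mer DNA library in Tris/NaCl/DTT/glycerol buffer. Each pool held DNA-barcoded human transcription factors, expressed in yeast as GST fusions and captured on glutathione beads, plus a tag-only sample. Binding signal is a hexamer's read frequency for a factor divided by its frequency in the tag-only sample.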

For assay [2], the target named is T2, ELK1 (Homo sapiens, UniProt P19419 1-428).
T2 sequence: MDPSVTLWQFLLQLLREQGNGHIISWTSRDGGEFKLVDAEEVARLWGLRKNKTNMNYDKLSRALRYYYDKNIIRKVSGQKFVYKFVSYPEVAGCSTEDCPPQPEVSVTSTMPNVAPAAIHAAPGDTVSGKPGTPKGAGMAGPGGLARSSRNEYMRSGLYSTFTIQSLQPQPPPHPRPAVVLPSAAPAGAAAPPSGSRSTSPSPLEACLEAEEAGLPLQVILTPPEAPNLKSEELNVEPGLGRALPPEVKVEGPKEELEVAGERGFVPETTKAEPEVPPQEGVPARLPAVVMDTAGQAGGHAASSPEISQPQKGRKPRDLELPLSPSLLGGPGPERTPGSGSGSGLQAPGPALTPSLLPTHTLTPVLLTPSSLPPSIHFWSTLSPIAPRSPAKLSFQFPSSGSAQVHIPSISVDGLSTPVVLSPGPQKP
A digest of the protocol:
as §1

For assay [3], the target named is T3, GABPA (Homo sapiens, UniProt Q06546 1-454).
T3 sequence: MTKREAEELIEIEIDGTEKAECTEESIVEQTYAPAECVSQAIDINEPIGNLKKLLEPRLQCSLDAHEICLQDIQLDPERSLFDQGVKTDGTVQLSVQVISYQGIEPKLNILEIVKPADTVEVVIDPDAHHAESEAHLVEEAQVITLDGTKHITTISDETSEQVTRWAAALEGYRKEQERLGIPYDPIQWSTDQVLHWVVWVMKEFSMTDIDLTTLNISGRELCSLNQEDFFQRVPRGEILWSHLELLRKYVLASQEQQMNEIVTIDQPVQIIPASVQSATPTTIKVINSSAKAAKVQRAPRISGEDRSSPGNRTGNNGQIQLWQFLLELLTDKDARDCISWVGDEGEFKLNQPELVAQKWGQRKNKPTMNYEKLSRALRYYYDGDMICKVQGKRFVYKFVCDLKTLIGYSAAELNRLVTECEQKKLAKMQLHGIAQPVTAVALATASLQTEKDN
A digest of the protocol:
as §1

Assay [4] has as its target T4, ERG (Homo sapiens, UniProt P11308 1-479).
T4 sequence: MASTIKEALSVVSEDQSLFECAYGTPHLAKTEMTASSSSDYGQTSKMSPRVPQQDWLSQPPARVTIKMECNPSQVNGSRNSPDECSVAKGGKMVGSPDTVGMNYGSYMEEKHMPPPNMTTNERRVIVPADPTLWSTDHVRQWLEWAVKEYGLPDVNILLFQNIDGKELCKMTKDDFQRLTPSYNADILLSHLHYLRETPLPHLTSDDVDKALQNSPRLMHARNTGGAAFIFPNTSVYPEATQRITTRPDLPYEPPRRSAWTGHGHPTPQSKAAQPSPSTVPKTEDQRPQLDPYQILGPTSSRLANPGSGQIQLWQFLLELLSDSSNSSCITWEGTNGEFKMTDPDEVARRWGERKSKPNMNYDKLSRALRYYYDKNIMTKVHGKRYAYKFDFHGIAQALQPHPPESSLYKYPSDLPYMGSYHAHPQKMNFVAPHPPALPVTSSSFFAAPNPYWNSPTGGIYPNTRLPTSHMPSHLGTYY
A digest of the protocol:
as §1

The target in assay [5] is ELF1 (Homo sapiens, UniProt P32519 1-619). A digest of the protocol:
as §1

The target of assay [6] is T5, EHF (Homo sapiens, UniProt Q9NZC4 1-300).
T5 sequence: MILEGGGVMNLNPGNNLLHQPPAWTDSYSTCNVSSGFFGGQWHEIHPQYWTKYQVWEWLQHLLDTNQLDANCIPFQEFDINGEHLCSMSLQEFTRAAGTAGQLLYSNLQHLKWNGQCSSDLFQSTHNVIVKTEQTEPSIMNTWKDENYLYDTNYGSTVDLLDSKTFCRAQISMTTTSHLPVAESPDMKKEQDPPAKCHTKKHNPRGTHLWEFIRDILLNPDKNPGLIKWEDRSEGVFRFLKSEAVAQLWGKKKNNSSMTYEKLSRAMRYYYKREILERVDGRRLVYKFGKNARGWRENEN
The procedure, abridged:
as §1

For assay [7], the target named is SPI1 (Homo sapiens, UniProt P17947 1-270). A digest of the protocol:
as §1

Assay [8] concerns the target SPIB (Homo sapiens, UniProt Q01892 1-262). The procedure, abridged: as §1
In assay [9] the target is T6, ELK3 (Homo sapiens, UniProt P41970 1-407).
T6 sequence: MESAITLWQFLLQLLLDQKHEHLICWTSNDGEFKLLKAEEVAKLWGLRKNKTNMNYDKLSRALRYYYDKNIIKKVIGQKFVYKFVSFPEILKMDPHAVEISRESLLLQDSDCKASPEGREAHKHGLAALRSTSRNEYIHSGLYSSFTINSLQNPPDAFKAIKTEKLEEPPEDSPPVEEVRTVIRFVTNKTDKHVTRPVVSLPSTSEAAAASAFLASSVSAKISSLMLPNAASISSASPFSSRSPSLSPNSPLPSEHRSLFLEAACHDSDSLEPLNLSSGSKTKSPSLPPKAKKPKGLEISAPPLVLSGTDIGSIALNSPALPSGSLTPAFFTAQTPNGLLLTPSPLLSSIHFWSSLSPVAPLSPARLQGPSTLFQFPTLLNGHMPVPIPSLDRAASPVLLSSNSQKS
A digest of the protocol: as §1

Assay [10] has as its target T7, FEV (Homo sapiens, UniProt Q99581 1-238).
T7 sequence: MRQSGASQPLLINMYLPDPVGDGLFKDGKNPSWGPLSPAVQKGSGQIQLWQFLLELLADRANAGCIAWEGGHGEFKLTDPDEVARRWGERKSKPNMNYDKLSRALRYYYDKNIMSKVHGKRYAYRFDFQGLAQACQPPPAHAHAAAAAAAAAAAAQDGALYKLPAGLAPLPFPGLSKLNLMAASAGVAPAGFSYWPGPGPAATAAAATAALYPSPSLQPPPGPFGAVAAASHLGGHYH
The procedure, abridged: as §1

The target of assay [11] is ETV5 (Homo sapiens, UniProt P41161 1-510). A digest of the protocol: as §1
ETV5, sequence (P41161 whole entry): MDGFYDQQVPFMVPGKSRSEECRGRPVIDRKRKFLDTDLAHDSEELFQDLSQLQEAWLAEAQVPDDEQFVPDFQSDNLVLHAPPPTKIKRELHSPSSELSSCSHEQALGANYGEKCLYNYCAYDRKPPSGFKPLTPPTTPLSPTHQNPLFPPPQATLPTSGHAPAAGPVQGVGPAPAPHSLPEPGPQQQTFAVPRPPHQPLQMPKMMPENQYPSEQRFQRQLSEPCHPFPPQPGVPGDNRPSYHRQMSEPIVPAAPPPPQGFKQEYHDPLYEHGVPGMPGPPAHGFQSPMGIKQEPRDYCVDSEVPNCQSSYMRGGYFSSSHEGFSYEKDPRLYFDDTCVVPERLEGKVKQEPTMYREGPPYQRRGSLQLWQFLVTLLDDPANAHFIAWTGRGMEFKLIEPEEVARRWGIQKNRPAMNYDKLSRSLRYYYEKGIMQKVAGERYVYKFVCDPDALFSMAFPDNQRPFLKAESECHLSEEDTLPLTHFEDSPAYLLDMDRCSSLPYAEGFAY
Assay [12] deals with T8, SPIC (Homo sapiens, UniProt Q8N5J4 1-248).
T8 sequence: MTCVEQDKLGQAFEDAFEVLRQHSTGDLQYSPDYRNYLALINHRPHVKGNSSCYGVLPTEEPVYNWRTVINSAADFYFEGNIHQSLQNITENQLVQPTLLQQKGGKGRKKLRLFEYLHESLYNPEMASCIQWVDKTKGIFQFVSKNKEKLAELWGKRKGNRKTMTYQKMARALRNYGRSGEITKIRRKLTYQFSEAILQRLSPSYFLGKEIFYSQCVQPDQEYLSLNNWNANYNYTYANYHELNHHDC
A digest of the protocol: as §1

For assay [13], the target named is ELF4 (Homo sapiens, UniProt Q99607 1-663). A digest of the protocol: as §1
ELF4, sequence (Q99607 whole entry): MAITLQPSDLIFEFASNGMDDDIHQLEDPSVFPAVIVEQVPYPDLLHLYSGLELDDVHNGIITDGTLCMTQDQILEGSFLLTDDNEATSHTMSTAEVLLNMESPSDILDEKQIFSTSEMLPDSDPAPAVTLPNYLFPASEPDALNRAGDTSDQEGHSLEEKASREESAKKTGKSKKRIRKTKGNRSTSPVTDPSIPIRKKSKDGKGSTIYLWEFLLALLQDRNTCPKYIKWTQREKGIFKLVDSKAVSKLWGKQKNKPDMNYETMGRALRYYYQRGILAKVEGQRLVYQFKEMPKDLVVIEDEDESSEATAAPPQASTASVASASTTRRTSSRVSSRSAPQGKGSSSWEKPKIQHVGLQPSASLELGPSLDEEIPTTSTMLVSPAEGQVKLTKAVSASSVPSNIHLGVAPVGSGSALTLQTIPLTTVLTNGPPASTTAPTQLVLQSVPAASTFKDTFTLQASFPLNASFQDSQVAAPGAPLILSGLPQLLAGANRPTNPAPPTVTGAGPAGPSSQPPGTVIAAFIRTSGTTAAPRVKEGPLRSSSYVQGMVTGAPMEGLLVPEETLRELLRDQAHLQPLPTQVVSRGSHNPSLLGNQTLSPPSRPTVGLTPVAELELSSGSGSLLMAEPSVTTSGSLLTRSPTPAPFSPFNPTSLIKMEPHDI
Assay [14] addresses T9, ELK4 (Homo sapiens, UniProt P28324-2 1-405).
T9 sequence: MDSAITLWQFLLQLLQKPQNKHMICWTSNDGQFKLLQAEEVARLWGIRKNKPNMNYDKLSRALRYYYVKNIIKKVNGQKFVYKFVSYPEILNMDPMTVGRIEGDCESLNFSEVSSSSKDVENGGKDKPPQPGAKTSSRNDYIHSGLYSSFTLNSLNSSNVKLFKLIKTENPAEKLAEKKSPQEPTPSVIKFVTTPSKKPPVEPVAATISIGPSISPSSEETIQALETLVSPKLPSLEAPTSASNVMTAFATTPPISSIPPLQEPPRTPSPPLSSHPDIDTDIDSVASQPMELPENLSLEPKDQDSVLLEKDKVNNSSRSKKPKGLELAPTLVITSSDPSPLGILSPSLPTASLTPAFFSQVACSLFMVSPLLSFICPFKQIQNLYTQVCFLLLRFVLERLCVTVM
A digest of the protocol:
as §1

Assay [15] addresses T10, ETV2 (Homo sapiens, UniProt O00321 1-342).
T10 sequence: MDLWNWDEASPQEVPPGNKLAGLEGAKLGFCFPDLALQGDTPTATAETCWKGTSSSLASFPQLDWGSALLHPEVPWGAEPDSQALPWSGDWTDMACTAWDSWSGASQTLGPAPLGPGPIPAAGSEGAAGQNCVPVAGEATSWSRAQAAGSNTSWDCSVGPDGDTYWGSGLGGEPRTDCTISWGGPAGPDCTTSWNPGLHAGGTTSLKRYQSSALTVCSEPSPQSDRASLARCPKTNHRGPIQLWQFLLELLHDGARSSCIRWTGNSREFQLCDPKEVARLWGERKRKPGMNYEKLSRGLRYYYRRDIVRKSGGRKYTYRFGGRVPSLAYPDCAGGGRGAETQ
A digest of the protocol: as §1

For assay [16], the target named is ETV1 (Homo sapiens, UniProt P50549 1-477). A digest of the protocol:
as §1

ELF1, sequence (P32519 whole entry): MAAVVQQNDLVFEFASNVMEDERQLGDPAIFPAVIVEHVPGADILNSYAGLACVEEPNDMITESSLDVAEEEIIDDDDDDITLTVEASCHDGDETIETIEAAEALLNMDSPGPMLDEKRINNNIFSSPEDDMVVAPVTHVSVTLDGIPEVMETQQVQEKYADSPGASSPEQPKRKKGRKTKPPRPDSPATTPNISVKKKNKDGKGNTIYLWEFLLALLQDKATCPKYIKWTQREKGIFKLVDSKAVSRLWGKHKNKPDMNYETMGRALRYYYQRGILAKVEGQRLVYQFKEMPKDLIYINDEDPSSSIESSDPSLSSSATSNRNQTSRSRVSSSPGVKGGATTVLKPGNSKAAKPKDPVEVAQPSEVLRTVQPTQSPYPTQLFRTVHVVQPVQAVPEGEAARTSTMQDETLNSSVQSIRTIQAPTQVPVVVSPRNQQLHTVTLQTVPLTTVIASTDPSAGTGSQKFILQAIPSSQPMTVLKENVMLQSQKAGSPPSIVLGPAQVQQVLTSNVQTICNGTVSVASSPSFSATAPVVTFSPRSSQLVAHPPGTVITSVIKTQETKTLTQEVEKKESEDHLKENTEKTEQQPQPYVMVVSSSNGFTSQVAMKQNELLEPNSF
SPIB, sequence (Q01892 whole entry): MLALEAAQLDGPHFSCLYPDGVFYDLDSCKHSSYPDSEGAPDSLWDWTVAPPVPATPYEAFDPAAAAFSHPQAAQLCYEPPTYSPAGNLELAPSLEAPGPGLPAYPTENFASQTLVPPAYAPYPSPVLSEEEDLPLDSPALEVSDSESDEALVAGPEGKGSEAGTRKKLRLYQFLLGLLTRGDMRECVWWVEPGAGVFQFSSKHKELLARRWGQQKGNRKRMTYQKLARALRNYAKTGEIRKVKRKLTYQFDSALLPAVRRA
ETV1, sequence (P50549 whole entry): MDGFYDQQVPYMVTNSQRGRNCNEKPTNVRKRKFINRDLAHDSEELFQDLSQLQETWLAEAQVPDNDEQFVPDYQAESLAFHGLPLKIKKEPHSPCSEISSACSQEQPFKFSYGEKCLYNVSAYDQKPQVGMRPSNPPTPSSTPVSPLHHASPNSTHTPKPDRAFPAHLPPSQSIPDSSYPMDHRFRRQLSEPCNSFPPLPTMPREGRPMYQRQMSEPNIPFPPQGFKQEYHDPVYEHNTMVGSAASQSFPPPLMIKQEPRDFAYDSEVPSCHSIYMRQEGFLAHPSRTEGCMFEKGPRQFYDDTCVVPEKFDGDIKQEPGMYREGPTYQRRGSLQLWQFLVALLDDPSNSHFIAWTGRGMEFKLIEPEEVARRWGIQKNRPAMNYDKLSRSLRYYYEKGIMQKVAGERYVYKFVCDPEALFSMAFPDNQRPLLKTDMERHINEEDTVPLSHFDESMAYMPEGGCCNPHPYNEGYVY

Consider GTCCAC, for which the binding signal was 1.03 fold enrichment (6-mer frequency, TF over GST control) in assay [1]; 1.07 fold enrichment (6-mer frequency, TF over GST control) in [2]; 1.11 fold enrichment (6-mer frequency, TF over GST control) in [3]; 1.03 fold enrichment (6-mer frequency, TF over GST control) in assay [4]; 1.02 fold enrichment (6-mer frequency, TF over GST control) in assay [5]; 1.12 fold enrichment (6-mer frequency, TF over GST control) in assay [6]. Moreover, the binding signal in [7] was 1.02 fold enrichment (6-mer frequency, TF over GST control); in assay [8], 1.09 fold enrichment (6-mer frequency, TF over GST control); in assay [9] it was 1.04 fold enrichment (6-mer frequency, TF over GST control); in assay [10], 1.08 fold enrichment (6-mer frequency, TF over GST control); in assay [11], 1.07 fold enrichment (6-mer frequency, TF over GST control); in assay [12], 1.05 fold enrichment (6-mer frequency, TF over GST control). In addition, the binding signal in [13] was 1.06 fold enrichment (6-mer frequency, TF over GST control); in assay [14], 1.07 fold enrichment (6-mer frequency, TF over GST control); in assay [15], 1.14 fold enrichment (6-mer frequency, TF over GST control).
With CGGTAT, the binding signal in assay [1] was 1.08 fold enrichment (6-mer frequency, TF over GST control); in [2], 1.12 fold enrichment (6-mer frequency, TF over GST control); in assay [3], 1.01 fold enrichment (6-mer frequency, TF over GST control); in assay [4], 1.13 fold enrichment (6-mer frequency, TF over GST control); in assay [5], 1.1 fold enrichment (6-mer frequency, TF over GST control); in [6] it was 1.08 fold enrichment (6-mer frequency, TF over GST control). Moreover, the binding signal was 1.07 fold enrichment (6-mer frequency, TF over GST control) in assay [8]; 1.01 fold enrichment (6-mer frequency, TF over GST control) in [9]; 1.08 fold enrichment (6-mer frequency, TF over GST control) in [10]; 1.06 fold enrichment (6-mer frequency, TF over GST control) in assay [11]; 1.08 fold enrichment (6-mer frequency, TF over GST control) in assay [12]; 1.06 fold enrichment (6-mer frequency, TF over GST control) in [13]. The binding signal is 1.03 fold enrichment (6-mer frequency, TF over GST control) in assay [14]; 1.31 fold enrichment (6-mer frequency, TF over GST control) in assay [15]; 1.09 fold enrichment (6-mer frequency, TF over GST control) in assay [16].
